Compounds without any hit were thinned out: in the full panel of roughly 83,000, 20% have a hit.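 Method: cells in 96-well plates; compound added at one concentration; 48 h incubation; percent growth measured; values under 10 scored active.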 Active and inactive are the calls of the source.
Assays:
Test in all cases: NCI-60 one-dose screen, 48 h (100 = growth as untreated, 0 = no growth, -100 = all killed)
Conditions in all cases: 10 µM
SR leukemia = test system: SR leukemia
RPMI-8226 leukemia = test system: RPMI-8226 leukemia
OVCAR-8 ovarian = test system: OVCAR-8 ovarian
OVCAR-4 ovarian = test system: OVCAR-4 ovarian
SK-OV-3 ovarian = test system: SK-OV-3 ovarian
IGROV1 ovarian = test system: IGROV1 ovarian
OVCAR-3 ovarian = test system: OVCAR-3 ovarian
HS 578T breast = test system: HS 578T breast
NCI/ADR-RES ovarian = test system: NCI/ADR-RES ovarian
T-47D breast = test system: T-47D breast
BT-549 breast = test system: BT-549 breast
MDA-MB-435 melanoma = test system: MDA-MB-435 melanoma
SW-620 colon = test system: SW-620 colon
MCF7 breast = test system: MCF7 breast
HCT-116 colon = test system: HCT-116 colon
KM12 colon = test system: KM12 colon
HCC-2998 colon = test system: HCC-2998 colon
OVCAR-5 ovarian = test system: OVCAR-5 ovarian

Measured: growth

Cc1nn(-c2ccc(-c3ccc(OC(F)(F)F)cc3)cc2)c2nc(Cc3ccccc3)nc(N)c12
active: OVCAR-4 ovarian 4.27%
inactive: SR leukemia 41.8% | RPMI-8226 leukemia 92.1% | OVCAR-8 ovarian 33% | SK-OV-3 ovarian 56.9% | IGROV1 ovarian 47.3% | OVCAR-3 ovarian 46.5% | HS 578T breast 55.5% | NCI/ADR-RES ovarian 40.5% | T-47D breast 49% | BT-549 breast 99.4% | MDA-MB-435 melanoma 83.5% | SW-620 colon 54.4% | MCF7 breast 73.8% | HCT-116 colon 36.3% | KM12 colon 79.6%

OCC1OC(n2cnc3c(NCc4ccco4)ncnc32)C(O)C1O (stereo unspecified)
inactive: RPMI-8226 leukemia 50.8% | OVCAR-4 ovarian 23% | HS 578T breast 11.5% | NCI/ADR-RES ovarian 12.7% | MDA-MB-435 melanoma 17.2% | SW-620 colon 18.8% | HCC-2998 colon 23.7% | KM12 colon 62.8%
active: SR leukemia 5.19% | OVCAR-8 ovarian 0.871% | SK-OV-3 ovarian -2.77% | IGROV1 ovarian -3.86% | OVCAR-3 ovarian -41.7% | T-47D breast 8.92% | BT-549 breast -23% | MCF7 breast -13.1% | HCT-116 colon 1.81%

CCCN(CCC)C(=O)[C@H](CC)[C@@H]1CC[C@@H](C)[C@@H]([C@H](C)[C@@H](O)[C@@H](C)C(=O)[C@H](CC)C2O[C@]3(C=C[C@@H](O)[C@]4(CC[C@@](C)([C@H]5CC[C@](O)(CC)[C@H](C)O5)O4)O3)[C@H](C)C[C@@H]2C)O1 (stereo partly specified)
active: OVCAR-4 ovarian 7.28% | SK-OV-3 ovarian 3.96% | OVCAR-3 ovarian 2.11% | NCI/ADR-RES ovarian -11.2% | BT-549 breast 6.17% | MDA-MB-435 melanoma 3.17% | SW-620 colon 9.23% | MCF7 breast -15.3% | HCT-116 colon 6.43% | HCC-2998 colon 4.75%
inactive: SR leukemia 15.2% | OVCAR-8 ovarian 15% | OVCAR-5 ovarian 11.4% | IGROV1 ovarian 17.1% | HS 578T breast 11.7% | T-47D breast 11.1% | KM12 colon 19.9%

Nc1nc(Cn2c(-c3nonc3N)nc3ccccc32)nc(N2CCCCC2)n1
inactive: SR leukemia 58.9% | RPMI-8226 leukemia 68% | OVCAR-8 ovarian 93.2% | OVCAR-4 ovarian 107% | SK-OV-3 ovarian 79.1% | OVCAR-3 ovarian 95.6% | HS 578T breast 97.2% | NCI/ADR-RES ovarian 83.3% | T-47D breast 83% | BT-549 breast 89% | MDA-MB-435 melanoma 39.2% | SW-620 colon 94.4% | MCF7 breast 83.5% | HCT-116 colon 87.7% | HCC-2998 colon 95.9% | KM12 colon 75.6%

COc1cc(C2CC(c3ccc4c(c3)OCO4)=NN2c2ccccc2)cc(OC)c1OC (stereo unspecified)
inactive: SR leukemia 71.9% | RPMI-8226 leukemia 75.7% | OVCAR-8 ovarian 99.3% | SK-OV-3 ovarian 107% | OVCAR-3 ovarian 89.8% | HS 578T breast 93.6% | NCI/ADR-RES ovarian 77.7% | BT-549 breast 71.9% | MDA-MB-435 melanoma 30.7% | SW-620 colon 89.4% | MCF7 breast 87.4% | HCT-116 colon 93.5% | HCC-2998 colon 83.2% | KM12 colon 60.9%

COc1cc2c(cc1NC(=O)C(F)(F)F)-c1ccc(NC(=O)C(F)(F)F)cc1C2
inactive: SR leukemia 107% | RPMI-8226 leukemia 103% | OVCAR-8 ovarian 96.8% | SK-OV-3 ovarian 54.7% | IGROV1 ovarian 103% | OVCAR-3 ovarian 108% | HS 578T breast 77.8% | NCI/ADR-RES ovarian 93.3% | T-47D breast 83.8% | BT-549 breast 98.7% | MDA-MB-435 melanoma 99.6% | SW-620 colon 98.1% | MCF7 breast 94.2% | HCT-116 colon 97.1% | HCC-2998 colon 105%

OC(CCN1CCCC1)(c1ccccc1)C1CCCCC1 (stereo unspecified)
inactive: SR leukemia 123% | RPMI-8226 leukemia 114% | OVCAR-8 ovarian 104% | OVCAR-4 ovarian 104% | SK-OV-3 ovarian 120% | OVCAR-3 ovarian 105% | HS 578T breast 103% | NCI/ADR-RES ovarian 105% | T-47D breast 102% | BT-549 breast 106% | MDA-MB-435 melanoma 101% | SW-620 colon 105% | MCF7 breast 101% | HCT-116 colon 104% | HCC-2998 colon 105%

Cc1ccc(-n2c(C)nn3c(=O)c4c5c(sc4nc23)CN(C)CC5)cc1
inactive: SR leukemia 104% | OVCAR-8 ovarian 103% | OVCAR-5 ovarian 98.8% | OVCAR-4 ovarian 102% | SK-OV-3 ovarian 95.1% | IGROV1 ovarian 101% | OVCAR-3 ovarian 96.7% | HS 578T breast 107% | NCI/ADR-RES ovarian 101% | T-47D breast 81.3% | BT-549 breast 97.6% | MDA-MB-435 melanoma 102% | SW-620 colon 104% | MCF7 breast 92.3% | HCT-116 colon 93.5% | HCC-2998 colon 97.2% | KM12 colon 96%

COc1cccc(CNc2cccc3cn[nH]c23)c1O
inactive: SR leukemia 103% | RPMI-8226 leukemia 100% | OVCAR-8 ovarian 96.5% | OVCAR-4 ovarian 80.7% | SK-OV-3 ovarian 101% | IGROV1 ovarian 88.8% | OVCAR-3 ovarian 100% | NCI/ADR-RES ovarian 105% | T-47D breast 89.1% | BT-549 breast 104% | SW-620 colon 99.1% | MCF7 breast 71.5% | HCT-116 colon 102% | HCC-2998 colon 107%

Reference: PubChem BioAssay (NCI)
